Consider 86 compounds from PubChem BioAssay AID492964 (The Scripps Research Institute Molecular Screening Center, 2010).

Among all 1,800 compounds or so, about 880 (49%) were called active. Cut-off read from the data, not from the text of the source: active = inhibition above about 55%; inactive = the rest. The set was probably picked from earlier hits. These entries were drawn from the full list.

Chain of Orexin/Hypocretin receptor type 1 (Homo sapiens) (O43613 whole entry, looked up): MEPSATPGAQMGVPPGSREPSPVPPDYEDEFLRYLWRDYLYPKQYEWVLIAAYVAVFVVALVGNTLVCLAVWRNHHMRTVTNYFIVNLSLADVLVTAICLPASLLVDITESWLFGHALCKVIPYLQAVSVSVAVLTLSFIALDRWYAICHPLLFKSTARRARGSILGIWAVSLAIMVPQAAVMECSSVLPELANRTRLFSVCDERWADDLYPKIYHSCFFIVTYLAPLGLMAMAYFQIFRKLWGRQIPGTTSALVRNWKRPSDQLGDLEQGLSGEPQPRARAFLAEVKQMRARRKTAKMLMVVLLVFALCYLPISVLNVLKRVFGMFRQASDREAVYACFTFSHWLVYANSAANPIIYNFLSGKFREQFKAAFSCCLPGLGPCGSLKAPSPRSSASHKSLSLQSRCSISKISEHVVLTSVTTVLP

This assay addresses Orexin/Hypocretin receptor type 1 (Homo sapiens) (UniProt O43613). Description: HCRTR1 receptor blockers, retested hits – cell-based, HTRF, confirmation (AID 492964).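 Note: CHO cells expressing OX1R stimulated with orexin A at about EC80; 0% = agonist challenge alone and 100% = reference antagonist.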 To be noted: OX1R-expressing cells, HTRF antagonist assay; at 6.6 µM; active compounds read high. (In general: In TR-FRET formats the signal depends on donor and acceptor labels being close together.)
As to `C=CCn1c(SCC(=O)Nc2nc3ccccc3s2)nnc1-c1ccccc1O`, the inhibition was 76.1% (active).
`COc1ccc(N(C)C(=O)CCS(=O)(=O)c2cccc3nsnc23)cc1`: the inhibition was 38.3% (inactive).
Next, `Nc1nc(-c2sc3nc4c(cc3c2N)CCCC4)nc(N2CCOCC2)n1`: 94.8% (active); `COc1cccc(N=c2oc3c(C)ncc(CO)c3cc2C(N)=O)c1`: 51.7% (inactive); `CC(NC(=O)c1cccc2ccccc12)c1ccc2c(c1)CCCC2` (stereo unspecified): 64.9% (active).
Next, `CCOc1ccc(/C=C/C(=O)OCC(=O)c2ccccc2OC)cc1OC`: 58.8% (active); `O=C(OC1CCOC1=O)c1ccc(-c2nc3ccccc3s2)s1` (stereo unspecified): 98.5% (active); `COc1cc(C(=S)N2CCOCC2)cc(OC)c1OC(=O)c1ccc([N+](=O)[O-])cc1[N+](=O)[O-]`: 88.1% (active).
Next, `COCCNC(=O)Nc1ccc2nc(-c3ccco3)c(-c3ccco3)nc2c1`: 32.4% (inactive); `CCn1c(C)nc2c1C(=O)c1ccccc1C2=O`: 69.9% (active); `COc1ccc(CCn2c(NCCCN3CCOCC3)nc3c2c(=O)[nH]c(=O)n3C)cc1`: 15.3% (inactive).
For the compound `CC(=O)N/N=C/c1cc2c(cc1[N+](=O)[O-])OCO2`, the inhibition was 34.2% (inactive).
With `O=C(NCc1ccco1)C1CCCN(S(=O)(=O)c2cccc3nonc23)C1` (stereo unspecified) the figure was 16.2% (inactive); with `COc1cccc(/C=N/NC(=O)c2[nH]nc3c2CCc2ccccc2-3)c1O`, 55% (active).
Take `C/C(N)=C(/C#N)C(=O)COC(=O)c1cc(-c2ccc(C)cc2)nc2ccccc12`: the inhibition was 27.5% (inactive).
Next, `Nc1nc(COC(=O)CCC(=O)c2ccc(Cl)cc2)nc(Nc2ccccc2)n1`: 38.7% (inactive); `S=c1[nH]nc(-c2cc(-c3ccccc3)n[nH]2)n1/N=C/c1c2ccccc2cc2ccccc12`: 60% (active).
Next, `Cc1cccc(NC(=O)Nc2cccc(Oc3c(F)c(F)c(F)c(F)c3F)c2)c1`: 35.4% (inactive); `N#Cc1nc(-c2cccc3ccccc23)oc1N`: 60.8% (active).
Next, `COc1cccc(/C=C/c2ccc3ccccc3n2)c1OC(C)=O`: 37.3% (inactive).
On to `O=C(c1ccncc1)c1ccc([N+](=O)[O-])cc1`, for which the inhibition is 53.2% (inactive).
`COc1cccc(/C=N/Nc2cc(C)nc(-c3ccccc3O)n2)c1O`: the inhibition is 92.3% (active).
Next, `Cn1cnnc1Sc1ccc(S(C)(=O)=O)cc1[N+](=O)[O-]`: 42.5% (inactive).
With `Cc1ccc2c(c1)nnc1nnc(SCC(=O)O)n12` the figure was 63.9% (active); with `O=C(O)CCC(=O)Nc1nc2ccc([N+](=O)[O-])cc2s1`, 50.8% (inactive).
Consider `CC(=O)c1cccc(NC(=O)C2CCCN2S(=O)(=O)c2cccc3nsnc23)c1` (stereo unspecified), for which the inhibition was 101% (active).
With `O=C(Oc1ccccc1C(=S)N1CCCCC1)c1cc([N+](=O)[O-])cc([N+](=O)[O-])c1` the figure was 35.2% (inactive); with `COc1ccccc1N1CC(C(=O)Nc2ccc(S(=O)(=O)N3CCOCC3)cc2)CC1=O` (stereo unspecified), 16.2% (inactive); with `COc1ccc(N2CC(C(=O)NCCN3C(=O)S/C(=C\c4cccnc4)C3=O)CC2=O)c(OC)c1` (stereo unspecified), 106% (active).
Next, `Cc1cccn2c(=O)c3cc(C#N)c(=NC(=O)c4cccnc4)n(CC4CCCO4)c3nc12` (stereo unspecified): 44.2% (inactive).
On to `Cc1cc(C(=O)NC2CCCc3c2cnn3-c2cccc(C)c2C)c(C)o1` (stereo unspecified), for which the inhibition was 63.8% (active).
With `C[n+]1ccccc1C1CCCC/C1=N\Nc1ccc([N+](=O)[O-])cc1[N+](=O)[O-]` (stereo unspecified) the figure was 35.2% (inactive).
For `COC(=O)N/N=C/c1c[n+]([O-])c2ccccc2[n+]1[O-]`, the inhibition was 69.1% (active).
Next, `CCn1c(O)c(N=NC2=NC(=O)CS2)c2cc(C)ccc21`: 28.9% (inactive); `Cc1cc(-c2ccc(C)c(S(=O)(=O)NC(C)Cc3ccco3)c2)on1` (stereo unspecified): 30.2% (inactive).
Consider `COc1ccc(CCNC(=O)/C(C#N)=C2\N=C(NC(=O)c3cccs3)c3ccccc32)cc1`, for which the inhibition is 19.5% (inactive).
With `Cc1cc(C)cc(NC(=O)C2CCCN2S(=O)(=O)c2cccc3cccnc23)c1` (stereo unspecified) the figure was 88.2% (active).
Next, `O=C(CN1C(=O)c2cccc3cccc(c23)C1=O)N1CCCCC1`: 33.8% (inactive).
Next, `CCn1c(SCC(=O)c2ccc3ccccc3c2)nnc1-c1cccs1`: 81.2% (active); `O=C(Nc1nnc(C2=COCCO2)o1)c1ccc([N+](=O)[O-])s1`: 49.7% (inactive); `O=C(Cc1ccccc1)N1CCN(S(=O)(=O)c2ccc([N+](=O)[O-])cc2)CC1`: 61.2% (active).
As to `COC(=O)c1sccc1NC(=O)CSc1ccccc1NS(=O)(=O)c1cc(Cl)ccc1Cl`, the inhibition is 67.1% (active).
Next, `Cc1oc2c(c1C(=O)N1CCOCC1)C(=O)c1ccccc1C2=O`: 78.8% (active).
Consider `O=C(N/N=C/c1c(Cl)[nH]c2ccccc12)c1sc2ccccc2c1Cl`, for which the inhibition was 92.5% (active).
Next, `CC(=O)Oc1ccc(C(C)=O)c2c1OCCO2`: 19.2% (inactive).
`Cc1ccc(Nc2nc(CSc3nnnn3-c3ccccc3)cc(=O)[nH]2)cc1`: the inhibition is 22.3% (inactive).
With `O=C(Nc1ccccc1Cl)/C(Cl)=C(\Cl)S(=O)c1ccccc1` (stereo unspecified) the figure was 89.9% (active); with `O=C(Nc1nnc(-c2ccccc2)o1)c1cc(-c2cccs2)nc2ccccc12`, 75.6% (active); with `CC(C)(C)NC(=O)Cn1cnc2cc([N+](=O)[O-])ccc2c1=O`, 43.3% (inactive).
As to `O=C(Nc1cccc2cccnc12)c1cccc(N2C(=O)CCC2=O)c1`, the inhibition was 86.1% (active).
Next, `CN1CCN(/N=C/c2ccc(-c3ccc([N+](=O)[O-])cc3)o2)CC1`: 26.4% (inactive); `COC(=O)CNC(=O)c1ccc2c(c1)S(=O)(=O)c1ccccc1C2=O`: 63% (active).
Next, `COc1cc(OC)c(NC(=O)c2ccc(Br)o2)cc1Cl`: 66.4% (active); `O=C(Nc1ccc2sc3ccccc3c(=O)c2c1)c1ccccc1Cl`: 95.8% (active); `CN(C(=O)CSc1nnc(-c2n[nH]c3ccccc23)o1)c1ccccc1`: 35% (inactive).
`COc1ccc2sc(-c3ccc(N(C)C)cc3)c(C#CCO)c2c1`: the inhibition was 62.2% (active).
Next, `CCn1c(=N)c(C(=O)NCCCOC)cc2c(=O)n3cccc(C)c3nc21`: 47.5% (inactive); `CCOc1cc(/C=C(\C#N)c2nc(-c3cccs3)c(NC(C)=O)s2)ccc1O`: 73.3% (active); `CCC(=O)N(C)C(c1ccccc1Cl)c1nnnn1-c1c(C)cccc1C` (stereo unspecified): 64% (active).
Next, `COc1ccc2[nH]c(=O)c(CNc3ccc(C)c(C)c3)cc2c1`: 31.3% (inactive).
Next, `NS(=O)(=O)c1ccc(CCNC(=O)c2ccc([N+](=O)[O-])cc2[N+](=O)[O-])cc1`: 84.6% (active); `CCOc1ccc(CCNC(=O)C(CC)n2nc(C)n3c(cc4sccc43)c2=O)cc1OCC` (stereo unspecified): 81.6% (active).
With `COc1ccc(S(=O)(=O)NC(C)c2ccccc2)cc1C(=O)N1CCCCC1` (stereo unspecified), the inhibition is 72.9% (active).
With `CCOc1ccc(NC(=O)CCS(=O)(=O)c2cccc3nsnc23)cc1` the figure was 31.9% (inactive); with `COc1cccc(C(=O)NC(=O)Nc2nc(C)cc(C(F)(F)F)n2)c1`, 57.7% (active); with `Cc1c(/C=N\NC(=O)c2cc3ccccc3o2)c2ccccc2n1C`, 83.1% (active).
Next, `CSCCC(NC(=O)c1cc([N+](=O)[O-])cc([N+](=O)[O-])c1)c1nc2ccccc2[nH]1` (stereo unspecified): 46.4% (inactive).
Next, `CC(C)(C)NC(=O)CN(C(=O)c1csnn1)c1ccccc1-c1ccccc1`: 55.5% (active); `Nc1[nH][nH]c(=O)c1N=Nc1ccc2c(c1)OCO2`: 34.5% (inactive); `O=C(/C=C/c1ccco1)Nc1cccc(-c2nc3ccccc3[nH]2)c1`: 59% (active).
Regarding `CC(=O)Nc1ccc(Nc2c([N+](=O)[O-])cc(S(C)(=O)=O)cc2[N+](=O)[O-])cc1`, the inhibition was 46.9% (inactive).
Next, `O=C(N/N=C/c1sc(N2CCCCC2)nc1-c1cccs1)c1cccnc1`: 89.2% (active).
Next, `COCCCNC(=S)NC(=O)c1ccc([N+](=O)[O-])cc1`: 50.2% (inactive); `COc1ccc2oc(=O)c(C(=O)NCc3ccccn3)cc2c1`: 35.8% (inactive).
Next, `N#C/C(=C1\CCCN1)c1nc(-c2ccccc2)cs1`: 94% (active).
For the compound `Nc1ccc2nc3c(=O)[nH]c(=S)[nH]c3nc2c1`, the inhibition was 47.3% (inactive).
In the case of `c1ccc(-c2nc(NCc3ccco3)c3ccccc3n2)cc1`, the inhibition is 64% (active).
With `O=C(NC(Cc1c[nH]c2ccccc12)C(=O)N/N=C/c1ccc(Br)cc1)c1cccs1` (stereo unspecified) the figure was 81.2% (active).
Next, `CC(C)CC[n+]1ccn(C2=C([O-])c3ccccc3C(=O)/C2=N\S(=O)(=O)c2ccccc2)c1`: 51.6% (inactive); `N#CC(=C1SC=CS1)c1nc(-c2ccccc2)cs1`: 92.5% (active); `Cc1ccc([C@@H]2CC=C(C(=O)O)[C@H](c3cccc(Cl)c3)N2S(=O)(=O)c2ccc(C)cc2)cc1`: 82.8% (active).
Next, `Cc1ccccc1S(=O)(=O)N1[C@@H](c2cccc(Cl)c2)C(C(=O)O)=CC[C@H]1c1ccc(Cl)cc1`: 87.4% (active); `Cc1cccc(NS(=O)(=O)c2cccc(C(=O)NNC(=O)c3ccccc3O)c2)c1`: 30.5% (inactive).
As for `Cn1c(N)c(C(=O)COC(=O)c2ccc3ccccc3c2)c(=O)n(C)c1=O`, the inhibition was 63.3% (active).
In the case of `COc1cc2ccccc2cc1C(=O)Nc1ccc(N2CCOCC2)cc1`, the inhibition is 56.8% (active).
Next, `Cc1cc(=O)oc(C)c1C(=O)NCCN(C)Cc1ccccc1`: 12.3% (inactive).

As usually defined, the inhibition is the relative decrease from the control value, in per cent.
